Assay [1] is described as follows: qHTS assay to identify small molecule agonists of the hypoxia (HIF-1) signaling pathway - cell viability counter screen (AID 1224844; calls by dose curve; further: nearly all actives have a fitted effect of over 50% in size; further: potency means the concentration at half of the fitted maximal effect). Summed up: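 HRE-bla ME-180 cells in medium with 0.5% dialyzed FBS were preincubated 5 hrs at 37C, exposed to compounds for 17 hrs, then viability was read as CellTiter-Glo luminescence after 30 min at room temperature, in the reporter wells.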

The nature of assay [2]: qHTS assay to identify small molecule agonists of H2AX (AID 1224845; active means well fitted activation curve with a large enough effect in the signal ratio in the repeat runs, not every such curve was filed as active; the % refers to the signal ratio). The procedure, abridged:
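Phospho-H2AX Ser139 measured by HTRF (ex 320 nm; em 665 and 620 nm) after 24 hr antibody incubation. Compounds, 15 concentrations, 0.76% DMSO, were applied to CHO-K1 cells for 3hr at 37C before lysis.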
For orientation: In qHTS, concentration-response curves come from the screen itself.

Assay [3] in a line: qHTS assay to identify small molecule agonists of the hypoxia (HIF-1) signaling pathway (AID 1224846; active means well fitted activation curve with a large enough effect in the signal ratio in the repeat runs, not every such curve was filed as active; the % refers to the signal ratio). Summed up:
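HRE-bla ME-180 cells (beta-lactamase reporter under hypoxia response element) were plated at 2,000 cells/well in medium with 0.5% dialyzed FBS, rested 5 hrs, then given compounds in DMSO for 17 hrs at 37C, 5% CO2. Reporter induction was read with CCF4-AM FRET substrate.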

A short description of assay [4]: qHTS assay to identify small molecule antagonists of the estrogen related receptor (ERR) signaling pathway from Tox21 library (AID 1224848). Further: nearly all actives have a fitted effect of over 50% in size. Further: potency means the concentration at half of the fitted maximal effect. Summed up:
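Reading was by luminescence 30 min after ONE-Glo addition. Before that, ERR cells at 2,000 per well had rested 6 h at 37 C/5% CO2 and then received pin-tooled compounds in DMSO for 18 h at 37 C.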

Assay [5] in a line: qHTS assay to identify small molecule agonists of the estrogen related receptor (ERR) signaling pathway from Tox21 library (AID 1224849; calls by dose curve; further: nearly all actives have a fitted effect of over 15% in size). As to conditions: ERR reporter cell line, ONE-Glo luciferase, 18 h; at 92.4 µM (top of the series) unless noted. The procedure, abridged:
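ERR reporter cell line (NTP) seeded, rested 6 h at 37 C/5% CO2, then pinned with Tox21 compounds in DMSO. After 18 h at 37 C, ONE-Glo luciferase luminescence was read following 30 min at room temperature.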

A short description of assay [6]: qHTS RealTime-Glo MT Cell Viability Assay in HepG2 cells - 24 hour (AID 1224867). Further: nearly all actives have a fitted effect of over 50% in size. Summed up:
(§1)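 Cell number in HepG2 cultures estimated from NanoLuc luminescence generated by metabolic reduction of a prosubstrate by living cells. The homogeneous, nonlytic format allowed repeated reads at 0, 8, 16, 24, 32 and 40 h of compound exposure.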

Assay [7] is described as follows: qHTS RealTime-Glo MT Cell Viability Assay in HEK293 cells - 32 hour (AID 1224868). Further: nearly all actives have a fitted effect of over 50% in size. Further: potency means the concentration at half of the fitted maximal effect. Summed up: (§2)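 Homogeneous bioluminescent viability format in HEK293 cells (600 cells/well). Following 5 h at 37 C/5% CO2, 23 nL compound was pintooled; the signal was measured repeatedly during 40 h incubation.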
Assay [8] in a line: A CellTox Green Cytotoxicity Assay to monitor cytotoxicity in HEK293 cells - 0 hour (AID 1224869). Further: nearly all actives have a fitted effect of over 50% in size. Further: potency means the concentration at half of the fitted maximal effect. Summed up:
(§3)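 HEK293 cells premixed with CellTox Green dye were seeded at 600 cells/well and left 5 h at 37 C/5% CO2 before pin transfer of 23 nL compound in DMSO. Fluorescence from dye bound to dead-cell DNA was read during 40 h treatment.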

Assay [9] can be described thus: qHTS RealTime-Glo MT Cell Viability Assay in HepG2 cells - 40 hour (AID 1224870). Further: nearly all actives have a fitted effect of over 50% in size. Summed up:
(§4)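 Real-time viability: cells seeded at 600 per well together with NanoLuc and cell-permeant prosubstrate, compounds added after 5 h incubation. Luminescence tracked at 0, 8, 16, 24, 32 and 40 h of exposure.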

The nature of assay [10]: qHTS RealTime-Glo MT Cell Viability Assay in HEK293 cells - 16 hour (AID 1224872). Further: nearly all actives have a fitted effect of over 50% in size. Further: potency means the concentration at half of the fitted maximal effect. Summed up:
as §2

The nature of assay [11]: qHTS RealTime-Glo MT Cell Viability Assay in HepG2 cells - 8 hour (AID 1224873). Further: nearly all actives have a fitted effect of over 55% in size. Summed up:
as §4

Assay [12] can be described thus: qHTS RealTime-Glo MT Cell Viability Assay in HEK293 cells - 40 hour (AID 1224874). Further: nearly all actives have a fitted effect of over 50% in size. Further: potency means the concentration at half of the fitted maximal effect. As to conditions: RealTime-Glo luminescence; max response: stronger effect = lower value. The procedure, abridged:
(§5)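 HEK293 cells mixed with RealTime-Glo reagents (NanoLuc plus cell-permeant prosubstrate) at 600 cells/well, preincubated 5 h at 37 C/5% CO2, then given 23 nL compound in DMSO. Nonlytic luminescence from viable cells was read at 0, 8, 16, 24, 32 and 40 h.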

The nature of assay [13]: A CellTox Green Cytotoxicity Assay to monitor cytotoxicity in HepG2 cells - 16 hour (AID 1224876). Further: nearly all actives have a fitted effect of over 45% in size. Further: potency means the concentration at half of the fitted maximal effect. Summed up: (§6)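 HepG2 cells were seeded together with the CellTox Green dye at 600 cells/well, left 5 h at 37 C/5% CO2, then given compounds in DMSO. Fluorescence from dye bound to dead-cell DNA was read repeatedly over 40 h of treatment at 37 C.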
The nature of assay [14]: qHTS RealTime-Glo MT Cell Viability Assay in HepG2 cells - 32 hour (AID 1224877). Further: nearly all actives have a fitted effect of over 55% in size. The procedure, abridged: as §1
The nature of assay [15]: qHTS RealTime-Glo MT Cell Viability Assay in HEK293 cells - 0 hour (AID 1224880). Further: top concentration of the series differs between compounds; nearly all actives have a fitted effect of over 45% in size. The procedure, abridged: as §5
The nature of assay [16]: A CellTox Green Cytotoxicity Assay to monitor cytotoxicity in HEK293 cells - 40 hour (AID 1224871). Further: nearly all actives have a fitted effect of over 45% in size. Further: potency means the concentration at half of the fitted maximal effect. The procedure, abridged: as §3
Assay [17] can be described thus: A CellTox Green Cytotoxicity Assay to monitor cytotoxicity in HEK293 cells - 24 hour (AID 1224875). Further: nearly all actives have a fitted effect of over 45% in size. Further: potency means the concentration at half of the fitted maximal effect. The procedure, abridged: as §3
A short description of assay [18]: A CellTox Green Cytotoxicity Assay to monitor cytotoxicity in HepG2 cells - 24 hour (AID 1224878). Further: nearly all actives have a fitted effect of over 45% in size. Further: potency means the concentration at half of the fitted maximal effect. Summed up:
as §6

Assay [19] can be described thus: A CellTox Green Cytotoxicity Assay to monitor cytotoxicity in HepG2 cells - 40 hour (AID 1224879). Further: nearly all actives have a fitted effect of over 40% in size. Further: potency means the concentration at half of the fitted maximal effect. The procedure, abridged: as §6
Assay [20] can be described thus: qHTS assay to identify small molecule agonists of H2AX - cell viability counter screen (AID 1224847; calls by dose curve; further: top concentration of the series differs between compounds; nearly all actives have a fitted effect of over 30% in size). The procedure, abridged: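 Viability of CHO-K1 (wild type) cells after 3 hr compound exposure was measured by CellTiter-Glo luminescence.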

Values without a mark were called inactive. Inconclusive results are not listed. Active and inactive are the calls of the source. Unless noted, the call rests on the fitted dose curve; in most records, active means well fitted curve in the direction sought with a large enough effect in the repeat runs; inconclusive means weak or mixed curves; inactive means no such curve, though single readings can be large; an effect the other way counts as inactive or inconclusive.
On the % scale 0 is the no-effect control and ±100 the full control effect.

For the molecule `Oc1ccc(Cc2ccccc2)cc1`, the Potency result in [1], in [2], in assay [4], in [6], in assay [8] and in assay [9] was “inactive” throughout. The Potency result in assay [11], in assay [13], in assay [14] and in assay [15] was “inactive” in each case. Further, in [3], the result was inactive. Also, the activity change, positive = activation in assay [5] is 2.56%. Besides, the Potency in [7] is 36 µM (active); in assay [10], 36 µM (active); in [12], 40.4 µM (active).

Regarding `CCCCOC(O)CC` (configuration not stated), the Potency entry in assay [1], in assay [2], in assay [6], in assay [7], in [8] and in assay [9] was “inactive” each time. The Potency entry in assay [16], in assay [10], in assay [11], in [17], in [13] and in [14] was “inactive” each time. In addition, the Potency entry in [18], in [19] and in assay [15] was “inactive” each time. Moreover, in assay [3], the call was inactive. Also, in assay [12], the max response is 3%.

Take `CC(C)(C)C1CCCCC1O` (configuration not stated): the Potency entry in assay [1], in assay [2], in assay [6], in assay [8], in assay [9] and in assay [16] was “inactive” throughout. Besides, the Potency result in assay [10], in assay [11], in [17], in [14] and in assay [15] was “inactive” each time. Also, the molecule was called inactive in assay [3]. In addition, the max response in [12] was 0.612%.

`Cc1cccc(C(C)(C)C)c1O`: the Potency entry in assay [1], in assay [2], in [6], in assay [8], in assay [9] and in [10] was “inactive” each time. The Potency entry in [11], in assay [13], in assay [14], in assay [18] and in assay [15] was “inactive” throughout. In addition, in assay [3], the result was inactive. Moreover, the max response in [12] is -2.49%.

With `CC(Cc1cccc(C(F)(F)F)c1)NCCOC(=O)c1ccccc1` (configuration not stated), the Potency entry in [1], in assay [2], in [6], in assay [8], in assay [9] and in assay [11] was “inactive” in each case. Besides, the Potency result in [17], in assay [14] and in assay [15] was “inactive” throughout. Further, the molecule was called inactive in assay [3]. In addition, the Potency in assay [16] was 21.3 µM (active).

Regarding `CC(=O)NCCCS(=O)(=O)O`, the Potency entry in assay [1], in assay [2], in assay [6], in [7], in [9] and in assay [10] was “inactive” each time. Besides, the Potency entry in assay [11], in [14] and in [15] was “inactive” each time. The outcome in assay [3] was inactive. Also, the Potency in assay [8] was 18.9 µM (active); in [16], 16.9 µM (active); in assay [17], 16.9 µM (active); in assay [13] it was 18.9 µM (active); in [18], 18.9 µM (active); in [19], 18.9 µM (active). Also, the max response in assay [12] is 14.9%.

As for `Cc1ccc2c(ccc3ccccc32)c1`, the Potency entry in [1], in assay [2], in assay [6], in [8], in assay [9] and in [16] was “inactive” throughout. For the same molecule, the Potency result in [10], in assay [11], in assay [17], in assay [13], in [14] and in assay [18] was “inactive” in each case. Besides, the Potency result in assay [19] and in assay [15] was “inactive” in each case. For the same molecule, in assay [3], the call was inactive.

Turning to `COc1ccc([C@@H]2Sc3ccccc3N(CCN(C)C)C(=O)[C@@H]2OC(C)=O)cc1`, the Potency in [1] was 21.3 µM (active); in [4] it was 16.8 µM (active). For the same molecule, the Potency result in assay [2], in assay [20], in assay [6], in [8], in [9] and in assay [16] was “inactive” throughout. The Potency entry in [11], in assay [17], in assay [13], in assay [14], in assay [18] and in assay [19] was “inactive” throughout. The Potency result in assay [15] was “inactive”. In addition, the activity change, positive = activation in assay [5] was -33.7% [at 42.5 µM].

The values above are taken from PubChem BioAssay (Tox21).
